The results in this text go back to PubChem BioAssay AID449762 (Southern Research Specialized Biocontainment Screening …, 2010).

Hit rate of the full screen: of about 330,000 compounds, about 1,900 (0.58%) were called active. Not shown: some 4% with an inconclusive outcome. No stated cut-off is given here; in the data, inconclusive means inhibition above about 70% without an active follow-up result; inactive means below that. These entries were drawn from the full list. Measured potencies and affinities stand elsewhere.

The assay is described as follows: M. tuberculosis growth inhibition, HTS (AID 449762).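 Further: bacterial growth assessed after seven days of incubation.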 The note with it: M. tuberculosis H37Rv growth inhibition, 7H9 media; at 25 µM; stronger effect = higher value.
As for `Cn1c(=O)c2c(ncn2CC(=O)Nc2ccc(N3CCOCC3)cc2)n(C)c1=O`, the inhibition (as a rule, the change of the read-out against control, counted positive when it falls) is -5.62% (inactive).

Regarding `O=C(O)CN=CC1=C(O)CC(c2ccccc2)CC1=O` (stereo unspecified), the inhibition was 4.73% (inactive). On to `N/C(Cc1ccc(Cl)cc1)=N\OC(=O)c1ccc2ccccc2c1`, for which the inhibition is 0.18% (inactive). As to `N/C(Cc1ccc([N+](=O)[O-])cc1)=N\OC(=O)c1ccc([N+](=O)[O-])cc1`, the inhibition is 44.8% (inactive). Turning to `CCCCn1c(N)c(N(CCOC)C(=O)c2cccc(S(=O)(=O)N3CCCCCC3)c2)c(=O)[nH]c1=O`, the inhibition was -2.07% (inactive).

For the molecule `CC(=O)Oc1cccc(N2C(=O)c3ccccc3C2=O)c1`, the inhibition was -13.4% (inactive).

With `CC(=O)Oc1ccc(C#C/C=C2\c3ccccc3C(=O)N2c2ccccc2)cc1`, the inhibition is 22.6% (inactive). Consider `Cc1nc2c(cc1NC(=O)C(C)(C)C)nc(C)n2Cc1ccccc1`, for which the inhibition was -8.25% (inactive). As for `O=c1cc(-c2ccccc2Cl)oc2cccc(O)c12`, the inhibition is 1.24% (inactive).

As for `Nc1ccc2oc(-c3ccccc3Cl)cc(=O)c2c1O`, the inhibition was -3.11% (inactive).

With `COc1ccccc1N(CC(=O)NCCSC(C)(C)C)S(C)(=O)=O`, the inhibition is 2.68% (inactive). `CN1CCN(CC(=O)Nc2c(C(=O)c3ccccc3)oc3ccccc23)CC1`: the inhibition is 3.75% (inactive). Next, `COc1ccc2oc(C(=O)c3ccccc3)c(NC(=O)CN3CCN(C)CC3)c2c1`: 15.4% (inactive); `COC(C[C@@H]1O[C@H]1C(=O)COCc1ccccc1)OC`: -5.79% (inactive). As for `O=C(Cn1ccc([N+](=O)[O-])n1)NCc1cccnc1`, the inhibition was 4.03% (inactive). On to `CCCCSC1(SCCCC)N=C(N)C2(C#N)C(c3ccccc3)NC(C)=CC12C#N` (stereo unspecified), for which the inhibition is -0.17% (inactive). Take `CCC(=O)Nc1cccc2ccccc12`: the inhibition is -0.62% (inactive). Turning to `CCCC(=O)Nc1ccccc1NC(=O)CCC`, the inhibition was 0.31% (inactive). With `COc1ccc(C(=O)N(c2ccc(OC)cc2)S(=O)(=O)c2cccs2)cc1`, the inhibition is 4.22% (inactive).

Consider `NC(=O)CSc1nc2cc(Cl)ccc2c(=O)n1C1CCCCC1`, for which the inhibition is -1.2% (inactive).

Regarding `COc1ccc(-c2cc3c(=O)n(CC(=O)NCc4ccccc4OC)ncn3n2)cc1`, the inhibition was -8.29% (inactive). Next, `C/C(=N/NC(=O)c1cccs1)c1ccc(N2CCOCC2)cc1`: -6.32% (inactive). `CC1(c2cccc([N+](=O)[O-])c2)CC(C)(C)N(C(=O)c2ccccc2)c2ccccc21` (stereo unspecified): the inhibition was 1.14% (inactive). Take `CC(=O)N1c2ccccc2C(C)(c2ccccc2)CC1(C)C` (stereo unspecified): the inhibition was -5.59% (inactive). The figure for `Cc1cc(C)c(S(=O)(=O)c2ccccc2C)c(SCC(C)C)n1` is 11% (inactive); for `Cc1sc2ncn(/N=C/c3ccco3)c(=O)c2c1C` it is -10.2% (inactive). As for `Cc1ccc(/C=N/n2cnc3sc(-c4ccccc4)cc3c2=O)o1`, the inhibition is 44.5% (inactive). In the case of `CCCCn1nnnc1SCC(=O)Nc1cccc(C)c1`, the inhibition was 7.62% (inactive).

For the molecule `COc1ccc(CCN(C)C(=O)c2ccc(COc3ccccc3)o2)cc1OC`, the inhibition was 2.55% (inactive).

Take `CC(O)(CS(=O)(=O)Cc1ccccc1)c1ccccc1Cl` (stereo unspecified): the inhibition was -7.18% (inactive). Turning to `Cn1cnnc1SCC(=O)Nc1nc(-c2ccc(F)cc2)cs1`, the inhibition was -5.61% (inactive).

Turning to `CCCn1c(N2CCN(CC(=O)Nc3ccc4c(c3)OCCO4)CC2)nc2ccccc21`, the inhibition is -1.09% (inactive). The figure for `O=C(Nc1cc(N2CCOCC2)ncn1)NC1(C(F)(F)F)Oc2ccccc2O1` is -1.34% (inactive); for `O=C(NCCN1CCOCC1)NC1(C(F)(F)F)Oc2ccc(Cl)cc2O1` (stereo unspecified) it is 66.9% (inactive); for `CCOC(=O)c1[nH]c2ccc(OCC)cc2c1NC(=O)CN1CCN(c2ccccc2)CC1` it is -2.46% (inactive).

With `CCOC(=O)c1[nH]c2ccc(F)cc2c1NC(=O)CN1CCc2cc(OC)c(OC)cc2C1`, the inhibition was 11.2% (inactive). The figure for `CNC(=S)N(C)CCc1cc2c(c(OC)c1C=C1C(=O)NC(=O)NC1=O)OCO2` is -4.55% (inactive); for `C[C@@H](C(=O)Nc1ccc2ccccc2c1)[C@@H]1C[C@@]1(C)[C@@H](NC(=O)c1ccccc1)c1ccccc1` it is 27.7% (inactive). Take `Cc1cc(C(=O)N[C@@H](c2ccccc2)[C@]2(C)C[C@H]2[C@@H](C)C(=O)Nc2ccc3ccccc3c2)no1`: the inhibition was 49.4% (inactive). With `Cc1ccc(/C=C/C(=O)N2CCN(S(=O)(=O)c3cccs3)CC2)o1`, the inhibition is -4.62% (inactive).

In the case of `Cc1ccc(S(=O)(=O)N2CCN(Cc3nc4sc5c(c4c(=O)[nH]3)CCCC5)CC2)cc1`, the inhibition was 1.29% (inactive). With `Cc1ccc(S(=O)(=O)Oc2ccc(/C=N/NC(=O)c3c(Cl)cnn3C)cc2)cc1`, the inhibition is 25.4% (inactive). Regarding `CC(C)c1ccc(/C=N/NC(=O)c2c(Cl)cnn2C)cc1`, the inhibition is -0.44% (inactive). Turning to `Fc1ccc(CN2CCN(c3ccc(Cl)cc3)CC2)cc1`, the inhibition was 9.18% (inactive). As to `CCn1c(N)c(C(=O)NCc2cccnc2)sc1=S`, the inhibition was -1.76% (inactive). The figure for `S=c1[nH]nc(C2CCCCC2)n1/N=C/c1ccccc1` is 9.46% (inactive). Next, `S=c1[nH]nc(C2CCCCC2)n1/N=C/C(Cl)=C\c1ccccc1`: -11% (inactive). As to `Cc1cc(-c2n[nH]c(=S)n2/N=C/C(Cl)=C/c2ccccc2)n[nH]1`, the inhibition was 1.35% (inactive). Consider `CC(/C=N/n1c(-c2cc(C)[nH]n2)n[nH]c1=S)=C\c1ccccc1`, for which the inhibition is -2.29% (inactive).

In the case of `Fc1cccc2sc(Nc3nc4cc5c(cc4s3)OCCO5)nc12`, the inhibition is 45.4% (inactive). On to `Cc1c(Cl)cccc1NC(=S)N(CCN(C)C)C(C)c1ccccn1` (stereo unspecified), for which the inhibition is 0.24% (inactive). Next, `CCO[C@@H]1OC(C(=O)Nc2ccccc2)=C[C@H](c2ccc3c(c2)OCO3)[C@H]1CCCO`: 13.4% (inactive); `COc1cc(NC(=O)COC(=O)c2cc(S(=O)(=O)N3CCCCC3)ccc2Cl)c(C)cc1[N+](=O)[O-]`: -2.58% (inactive); `CCN1C(=O)[C@H]2[C@@H](c3ccc(-c4ccc(C(C)=O)cc4)cc3)N3CCC[C@@]3(C(=O)OC)[C@H]2C1=O`: 21.2% (inactive).

For `CCOc1ccc(C2c3[nH]c4ccccc4c3C[C@H]3C(=O)N(C4CC4)CC(=O)N23)cc1OC` (stereo partly specified), the inhibition is 4.59% (inactive). In the case of `COc1ccc(C2c3[nH]c4ccccc4c3C[C@H]3C(=O)N(C4CCN(Cc5ccccc5)CC4)CC(=O)N23)c(OC)c1` (stereo partly specified), the inhibition was 30.2% (inactive).
